# Test results as given in PubChem BioAssay AID1048 (The Scripps Research Institute Molecular Screening Center, 2008).
# Out of some 99,000 compounds screened, about 390 (0.39%) were called active. No stated cut-off is given here; in the data, active means TR-FRET ratio above about 2000; inactive means the rest. This excerpt belongs to a sample that is enriched for actives.
# Test: signal artefacts in PPARgamma/SRC-3 readout – biochemical, TR-FRET ratio, artefact control for PPARgamma SRC-3 recruitment agonists (AID 1048)
# Settings: TR-FRET artefact counter-screen, PPARgamma/SRC-3 format; at 8 µM; hits give high values
row,SMILES,TR-FRET ratio
1,CC(C)N(C(=O)Cn1cc(SCC(=O)N2CCCC2)c2ccccc21)C(C)C,1440 (inactive)
2,Cc1[nH]nc(SCC(=O)NCC(C)C)c1[N+](=O)[O-],1720 (inactive)
3,Cc1ccc2[nH]c(C)c(CCNC(=O)NC3CCCCC3)c2c1,1590 (inactive)
4,O=C(Nc1ccccc1C(=O)N1CCOCC1)c1ccc(Cl)cc1,1680 (inactive)
5,O=C(N/N=C/c1ccccn1)C12CC3CC(CC(C3)C1)C2,1520 (inactive)
6,O=C(NNC(=O)c1cc2c(s1)CCCC2)c1ccccc1,1550 (inactive)
7,Cc1ccc(S(=O)(=O)N2CCOCC2)cc1NC(=O)CSc1nnc(N)s1,1740 (inactive)
8,Cc1ccc(NC(=O)NNC(=O)c2sccc2-n2cccc2)cc1,1310 (inactive)
9,CCn1ccnc1CN(C)Cc1nc(-c2ccc3c(c2)OCO3)no1,1670 (inactive)
10,CC(=O)Nc1ccc(Nc2nc3c(S(=O)(=O)c4ccc(C)c(C)c4)nnn3c3ccccc23)cc1,1560 (inactive)
11,COc1ccc(C(=O)CSc2nnc(-c3ccco3)o2)cc1,1800 (inactive)
12,CCc1cccc(CC)c1NC(=O)COc1ccccc1C(=O)c1cc(C#N)c(=O)n(C2CCCCC2)c1,1810 (inactive)
13,O=C(CCCn1c(=O)c2sccc2n(CC(=O)NCC2CCCO2)c1=O)NCc1ccco1 (configuration not stated),1480 (inactive)
14,O=C(Nc1cccc(Cl)c1)c1cc([N+](=O)[O-])ccc1N1CCN(CCO)CC1,1540 (inactive)
15,NC1=NC2(CCCCC2)N(c2ccc(F)cc2F)C(N)=N1,1410 (inactive)
16,C(=N/Nc1cc(N2CCOCC2)nc(N2CCOCC2)n1)/c1ccccc1,1290 (inactive)
17,COc1ccccc1NC(=O)COC(=O)Cc1ccc(S(=O)(=O)N2CCCCC2)s1,1680 (inactive)
18,CCn1nc(C)cc1C(=O)N1CCCC(C(=O)c2cccc(OC)c2)C1 (configuration not stated),1380 (inactive)
19,CCOC(=O)C1(CCOc2ccccc2)CCN(C(=O)c2cncs2)CC1,1510 (inactive)
20,C/C(=N\Nc1ncc(Cl)cc1Cl)c1cccs1,1400 (inactive)
21,O=C(NCc1ccc(F)cc1)C(c1ccccc1)N(C(=O)c1csnn1)C1CC1 (configuration not stated),1460 (inactive)
22,Cc1c(Cl)c([N+](=O)[O-])nn1CC(=O)NCC1CCCO1 (configuration not stated),1690 (inactive)
23,CCc1ccc(OCC(=O)OCC(=O)c2c(N)n(C)c(=O)n(C)c2=O)cc1,1320 (inactive)
24,CN(C)c1ccc(N/C=C/C(=O)C(F)(F)F)cc1,2070 (active)
25,CCN(C(=O)COC(=O)c1cc(NS(=O)(=O)c2ccc(Cl)c([N+](=O)[O-])c2)ccc1O)C1CCCCC1,1460 (inactive)
26,O=C(O)Cc1sc(-c2ccccc2)nc1-c1cccs1,2530 (active)
27,Cc1cc(C(=O)NNC(=O)c2cccc(S(=O)(=O)N3CCOCC3)c2)c2ccccc2n1,1670 (inactive)
